Source: PubChem BioAssay (NCI)
The panel holds about 83,000 compounds, 20% with a hit somewhere; the sample as a whole holds those more often.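 Compound tested at a single concentration for 48 hours in 96-well plates; a percent growth value below 10 was scored as active.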 A number with no mark means an inactive call. Activity calls are given as the source filed them.

Legend:
Test in all cases: NCI-60 one-dose screen, 48 h (100 = growth as untreated, 0 = no growth, -100 = all killed)
Details in all cases: 10 µM unless noted
[1] = system: DU-145 prostate
[2] = system: K-562 leukemia
[3] = system: MALME-3M melanoma
[4] = system: MDA-MB-231 breast
[5] = system: RXF 393 renal
[6] = system: SF-268 CNS
[7] = system: SF-295 CNS
[8] = system: SF-539 CNS
[9] = system: UACC-257 melanoma
[10] = system: M14 melanoma
[11] = system: HCT-15 colon
[12] = system: HT29 colon
[13] = system: SNB-19 CNS
[14] = system: U251 CNS
[15] = system: PC-3 prostate
[16] = system: SK-MEL-5 melanoma
[17] = system: UACC-62 melanoma
[18] = system: LOX IMVI melanoma
[19] = system: SK-MEL-28 melanoma
[20] = system: SNB-75 CNS

SMILES | growth [1] | growth [2] | growth [3] | growth [4] | growth [5] | growth [6] | growth [7] | growth [8] | growth [9] | growth [10] | growth [11] | growth [12] | growth [13] | growth [14] | growth [15] | growth [16] | growth [17] | growth [18] | growth [19] | growth [20]
O=[N+]([O-])c1cccc(-c2nc3sccn3c2-c2ccnc(NCCNS(=O)(=O)c3ccc(C(F)(F)F)cc3)n2)c1 | 48.5% | 21.8% | 41.1% | 60.2% | 56% | 39.8% | 37.4% | 74.5% | 49.1% | 37.8% | 26.7% | 40% | 61.4% | 51.4% | 17% | -14% (active) | 13.2% | 30.4% | 58.8% | –
C=C1CC[C@@H]2[C@](C)(COC(C)=O)[C@H](OC(C)=O)CC[C@@]2(C)[C@@H]1CC(NCc1ccc(F)cc1)C1=CCOC1=O (stereo not given in full) | 69.8% | 18.8% | 65.1% | 60.9% | 80.6% | 62.6% | 96.1% | 64.4% | 45.8% | 37.3% | – | 21.3% | – | 48% | 20.8% | 11.8% | 32.2% | 9.33% (active) | 77.8% | 58.1%
Nc1cc2ccncc2c2ccccc12 | 75.4% | 112% | 97.6% | 64.1% | 81.5% | 75.6% | 69.3% | 79.1% | 103% | 94.7% | 75.1% | 65.2% | – | 81.1% | 83.1% | 76.9% | 60.7% | 50.8% | 103% | –
CN1CCN(Cc2ccc(NC(=O)c3[nH]ncc3Nc3ncnc4[nH]ccc34)cc2)CC1 | 3.78% (active) | 5.62% (active) | -23.3% (active) | 0.311% (active) | -70.2% (active) | -6.72% (active) | 9.36% (active) | -65% (active) | 15.7% | 0.163% (active) | 15.6% | 1.32% (active) | – | 7.23% (active) | 5.02% (active) | -25.4% (active) | 6.54% (active) | -67% (active) | 2.8% (active) | –
O=C1C2CC=CCC2C(=O)N1CNc1ccc(Cl)cc1 (stereo not given) | 106% | 84.6% | 87.6% | 92.8% | 92% | 96.9% | 106% | 86.5% | 101% | 94.2% | 89.6% | 96.3% | – | 94.1% | 76.9% | 95% | 62.7% | 77% | 109% | –
C(=N\Nc1ccccn1)/c1ccccn1 | 9.51% (active) | 19.3% | -2.58% (active) | 47.6% | 17% | -0.109% (active) | 21.7% | 7.48% (active) | -18.9% (active) | -35.8% (active) | 42.7% | 19% | 40.4% | 13.4% | 63.5% | – | 2.66% (active) | -11.6% (active) | 34.8% | –
C=CC[N+]1(CCO)CCN=C1CCCCCCCCCCCCC (stereo not given) | -90.4% (active) | -53.9% (active) | -61.9% (active) | -70.1% (active) | -55.3% (active) | -60.6% (active) | 47.5% | -96.6% (active) | -80.3% (active) | -86.2% (active) | – | -92.2% (active) | – | -87.8% (active) | -29.9% (active) | -95% (active) | -96.5% (active) | -87.9% (active) | -69.5% (active) | –
Cc1cc(N/N=C/c2nc(-c3ccc(Cl)cc3)oc2C)c2cc(Cl)ccc2n1 | 34.3% | -15.8% (active) | -14.2% (active) | 63.8% | 83.3% | 74.8% | 98.6% | 69.5% | 101% | 8.84% (active) | -52.6% (active) | -51.2% (active) | 29.3% | -54.5% (active) | 67% | 95.1% | 29.7% | -66.7% (active) | 10.3% | –
